Growth rescue data for 89 compounds are collected here from PubChem BioAssay AID2716 (Broad Institute, 2010).

Each structure is given as a SMILES string. Out of some 320,000 compounds screened, about 3,300 (1%) were called active. What follows is part of a selection rich in actives, with near analogues and random picks from the rest. Values without a mark were called inactive.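 The calls were made as follows: active = every valid replicate shows activation above 250% relative to neutral control wells; inactive = the rest, any valid replicate at or below 250%.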

The test can be described thus: yeast Mot1-301 growth rescue at high temperature, primary screen, SUMOylation pathway inhibitor project, S. cerevisiae, ATP luminescence, 38.5C (AID 2716).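 Also: OY570 slx delta 5 strain wells were the positive control but not used for scaling.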 The conditions noted are these: S. cerevisiae Mot1-301 growth rescue, at 18.8 µM, active compounds read high, percent above DMSO median, 100 means doubled.
With `Cc1nc(SCC(=O)NC2CCCC2)[nH]c(=O)c1C`, the growth rescue is 4.8%.
As to `CCCCc1nccn1CCn1ccnc1CCCC`, the growth rescue was 1.48%.
The figure for `Cc1cc(=O)n2nc(N3CCCC(C(=O)NCc4ccc(Cl)cc4)C3)sc2n1` (centres undefined) is 7.79%; for `CCC(CC)c1nnc(NC(=O)C2CCN(C(=O)c3ccco3)CC2)s1` it is -12.8%; for `Cc1cc(C(=O)N/N=C\C(Br)=C\c2ccccc2)c(C)o1` it is 558% (active).
Take `COc1ccc(CNC(=O)COc2cccnc2[N+](=O)[O-])cc1`: the growth rescue was -4.39%.
The figure for `CCN(CC)C(=O)C(=O)Nc1cccc(Br)c1` is 1.06%; for `Cc1ccc(CNC(=O)C2(C(F)(F)F)C/C(=C\Cc3ccccc3)CCCO2)o1` (centres undefined) it is 17.2%.
With `Cc1ccc(OCC(=O)Oc2ccccc2[N+](=O)[O-])cc1` the figure was 330% (active); with `O=C(CNS(=O)(=O)c1ccc2c(c1)OCCCO2)N1CCN(c2ccc(F)cc2)CC1`, 10.2%; with `Cc1ccc(NC(=O)CCNC(=O)c2ccc([N+](=O)[O-])cc2)cc1S(=O)(=O)N1CCOCC1`, -3.52%.
The figure for `COC(=O)Cn1c(O)c(N=NC(=O)OC)c2ccccc21` is -22.3%; for `CCCCc1c(O)nc2n(c1=O)CCS2` it is -12.2%; for `O=c1c2ccccc2nc(CSc2nnnn2-c2ccccc2)n1-c1ccccc1` it is 1010% (active).
With `Cc1cc(C(=O)NNC(=O)c2ccccc2O)c(C)o1`, the growth rescue is -0.00731%.
The figure for `Cc1cc(NC(=O)CSCC(=O)NC(C)c2ccccc2)no1` (centres undefined) is 4.77%; for `COC(=O)c1ccc2c(C(C)(C)O)c(C(C)(C)O)[nH]c2c1` it is 6.47%.
`CCN1CCN(c2sc(S(C)(=O)=O)nc2S(=O)(=O)c2ccc(Cl)cc2)CC1`: the growth rescue is 2.93%.
In the case of `COc1ccc(OC)c(-n2cc3c(=O)n(C)c(=O)n(C)c3c2)c1`, the growth rescue is 2.1%.
With `CCN(C(=O)CSc1nc(N)cc(=O)[nH]1)C1CCS(=O)(=O)C1` (centres undefined) the figure was 5.44%.
The figure for `COc1cc(CN2CCNC(=O)C2CC(=O)NCCc2ncccc2C)cc(OC)c1` (centres undefined) is 662% (active); for `CC(=O)c1ccc(NC(=O)CSc2nc3ccccc3c(=O)n2CCCN2CCOCC2)cc1` it is -18.7%; for `COc1cccc(CC(=O)N2CCCC(CCC(=O)N3CCN(c4ccccn4)CC3)C2)c1` (centres undefined) it is 15%.
With `NC1=C([N+](=O)[O-])C(c2ccccc2)C2=C(CCCC2=O)O1` (centres undefined) the figure was -9.51%.
Consider `Cc1ccc(S(=O)(=O)N(C)c2nc3ccccc3n3c(C(C)C)nnc23)cc1`, for which the growth rescue was 138%.
The figure for `COc1cc(NC(=O)C2=CC(c3ccco3)=NS(=O)(=O)N2C)cc(OC)c1OC` is 446% (active).
With `O=C(Cc1ccccc1Cl)N1CCOCC1` the figure was 9.61%; with `O=C(NCC1CCCO1)c1cc2c(s1)CCCC2` (centres undefined), -9.49%.
The figure for `CCCCc1nc2cc(C(=O)NCCc3cnn(C)c3)ccc2o1` is 249%; for `Cc1cccc(-[n+]2c(-c3cccc(Br)c3)[nH]c3nc4ccccc4nc32)c1` it is 655% (active).
In the case of `O=C(NCCc1ccc(Cl)cc1)C1CCCN1C(=O)NCc1ccccc1` (centres undefined), the growth rescue was -4.04%.
Consider `Cc1cc(C)nc(N/N=C/c2ccc([N+](=O)[O-])o2)n1`, for which the growth rescue is -7.8%.
The figure for `CCOC(=O)c1c(S(=O)(=O)Nc2cccc(Cl)c2)c(C)n(C)c1C` is -7.89%.
With `Cc1ccc(S(=O)(=O)N(C)C)cc1NC(=O)COC(=O)c1c(C)noc1C` the figure was 358% (active).
For `CC1Cc2ccccc2N1C(=O)CSc1nnc(-c2ccc(S(=O)(=O)N3CCCC3)cc2)n1C` (centres undefined), the growth rescue is -12%.
With `Cc1cn(C2C=CC(CO)O2)c(=O)[nH]c1=O` (centres undefined) the figure was -3.98%.
With `O=C(c1cc(Cl)cc(Cl)c1)N1CCC(=O)N(C(COCc2ccccc2)Cc2ccccc2)CC1` (centres undefined) the figure was -7.87%; with `COC(=O)c1c(-c2cccs2)csc1NC(=O)CSc1ncnc2sc(C)c(C)c12`, -4.24%.
The figure for `CCc1c(C)nc(N2CCN(Cc3ccccc3)CC2)[nH]c1=O` is 1390% (active).
In the case of `O=C(c1c(F)cccc1F)N1CCN(S(=O)(=O)c2ccc3c(c2)OCCO3)CC1`, the growth rescue was 3.47%.
With `CC(=O)c1ccc(S(=O)(=O)N2CCC(Oc3ccc(-n4cnnn4)cc3)CC2)cc1` the figure was -5.14%; with `Cn1c(=O)c2ccccc2n(CC(=O)Nc2ccc3c(c2)OCCO3)c1=O`, 0.839%.
The figure for `Cc1cc(C)c2nc(-c3cccnc3)cc(C(=O)Nc3ccc(S(=O)(=O)Nc4onc(C)c4C)cc3)c2c1` is 404% (active).
As to `CCCCNC(=O)CSc1nc2n[nH]c(C)c2c(=N)n1-c1cccc(Cl)c1C`, the growth rescue was -7.38%.
Turning to `CCOC(=O)c1cc(-c2ccccc2C)n(Cc2cc(C)no2)n1`, the growth rescue is -17.1%.
Regarding `FC(F)(F)c1cccc(NC(=S)Nc2cccc(Cl)c2)c1`, the growth rescue was 2.73%.
For the compound `Cc1cccc(N(CC(=O)Nc2ccc(-c3nc4ccc(C)cc4s3)cc2)S(C)(=O)=O)c1`, the growth rescue is -4.14%.
Regarding `COc1cc(C2C(C#N)=C(N)Oc3n[nH]c(-c4ccccn4)c32)cc(OC)c1OC` (centres undefined), the growth rescue was -11.1%.
The figure for `CC(C)C(NC(=O)c1c(F)cccc1F)C(=O)NNC(=O)c1ccccc1` (centres undefined) is -1.01%.
Consider `Cc1ccc(-n2c(SCC(=O)Nc3ccc4c(c3)OCO4)nnc2-c2ccccn2)cc1`, for which the growth rescue was -3.71%.
For `CCn1cc(CN2CCN(CC(C)(C)C)C(CCO)C2)c2ccccc21` (centres undefined), the growth rescue was 2.63%.
For `Cc1ccc2nc(-c3ccc(Br)cc3)cn2c1`, the growth rescue is -0.961%.
With `Cc1c(Cl)c([N+](=O)[O-])nn1CCCC(=O)NC(C)c1ccccc1` (centres undefined), the growth rescue is 3.65%.
With `COC(=O)c1cc2occc2n1Cc1nc(-c2ccccc2C)oc1C` the figure was 611% (active); with `Cc1nnc(NC(=O)Cn2c(=O)sc3ccccc32)s1`, 0.0426%; with `Cc1ccc(C(C(=O)NC2CCCCC2)N(C(=O)c2csnn2)C2CC2)o1` (centres undefined), -6.5%.
The figure for `N#CC1=C(N)OC2=C(C(=O)CCC2)C1C1CC=CCC1` (centres undefined) is 435% (active).
With `C/C(=N\NC(=O)C1(C)CC1(Br)Br)c1ccc(C)cc1C` (centres undefined) the figure was 8.98%.
As to `O=C(CCc1ccccc1)NNC(=O)c1ccc(Br)cc1`, the growth rescue is 631% (active).
The figure for `COc1ccc(Cl)cc1N(CC(=O)N1CCCCC1)S(C)(=O)=O` is 316%; for `O=C(CSCc1ccc(Cl)cc1)N1CCCCC1` it is 1570% (active).
The figure for `O=C(O)CSC(NC(=O)c1cccnc1)(C(F)(F)F)C(F)(F)F` is -13.2%.
With `CCCCNC(=O)Cn1nc(C)c(S(=O)(=O)N2CCOCC2)c1C` the figure was -1.53%.
In the case of `COc1ccccc1CNS(=O)(=O)c1cc2c3c(c1)CCC(=O)N3CCC2`, the growth rescue is -12.2%.
For the compound `O=C(O)Cc1ccc(NCc2ccccc2Cl)cc1`, the growth rescue was 67.5%.
As to `Nc1nc(SCCOc2ccccc2)n[nH]1`, the growth rescue is -18.7%.
The figure for `COc1cc(C(=O)OCC(=O)NC(C)CCc2ccccc2)cc(OC)c1OC` (centres undefined) is 788% (active).
The figure for `CC(OC(=O)c1ccc(Cl)cc1O)C(=O)NCCC1=CCCCC1` (centres undefined) is 17.1%.
With `CCOc1ccc(N(CC(=O)NCCOc2ccccc2OC)S(=O)(=O)c2ccccc2)cc1` the figure was 0.484%.
Consider `Fc1ccc2cnc(-c3ccccc3)cc2c1`, for which the growth rescue is 110%.
The figure for `O=C(CN1C(=O)NC2(CCCC2)C1=O)Nc1ccc(F)c(F)c1F` is -3.83%; for `COc1ccc(S(=O)(=O)N2CCCCCC2)cc1NC(=O)Cc1ccc(OC)c(OC)c1` it is -10.8%; for `Cc1ccc2nc(-c3ccc(NC(=O)CN(C)S(=O)(=O)c4ccccc4)cc3)sc2c1` it is 574% (active).
The figure for `CCOC(=O)C1CCN(C(=O)Cn2nc(C)c3c(C)n(-c4ccccc4)nc3c2=O)CC1` is 34.9%; for `Cc1ccc(SCC(=O)NC(=O)NCc2ccco2)c(C)c1` it is -8.85%.
As to `COc1cccc(CNC(=O)Cn2c(=O)oc3cc(S(=O)(=O)N4CCCCC4)ccc32)c1`, the growth rescue is 4.01%.
The figure for `O=c1c2c(ncn1Cc1ccccc1)nc1n2CCC1` is 490% (active).
The figure for `O=C(Nc1ccc(S(=O)(=O)Nc2ncccn2)cc1)C12CC3CC(CC(C3)C1)C2` is 35.6%.
With `CC1CCN(S(=O)(=O)c2ccc3ncn(CC(=O)N(C)C4CCCCC4)c(=O)c3c2)CC1` the figure was -3.24%; with `COc1ccc(C(=O)NCC2CCCN2S(=O)(=O)c2cccs2)cc1OC` (centres undefined), 134%; with `N#CC1=C(N)Oc2n[nH]c(CSc3ccccc3)c2C12C(=O)Nc1ccccc12` (centres undefined), 564% (active).
Regarding `O=C(O)C1C2C=CC(C2)C1C(=O)NCc1ccccc1` (centres undefined), the growth rescue was -11%.
With `Cc1onc(-c2ccccc2Cl)c1C(=O)OCc1nnc(-c2ccccc2)o1` the figure was 0.31%.
With `CC(NC(=O)c1ccc(Cl)cc1)C(=O)N1CCCCC1` (centres undefined) the figure was 434% (active); with `O=S(=O)(Nc1ncnc2sccc12)c1cccc(F)c1`, 5.08%.
The figure for `C#CCOCCOCCOCCNc1nc(N2CCN(C(=O)[C@H](CCC(=O)O)n3cc(CN)nn3)CC2)nc(N2CCN(C(=O)[C@H](CCC(=O)O)n3cc(CN)nn3)CC2)n1` is -22.6%.
As for `CCc1ccccc1NC(=O)CN(C)S(=O)(=O)c1ccc2c(c1)c(=O)n(C)c(=O)n2C`, the growth rescue is 30%.
With `O=S1(=O)CC/C(=N\Nc2ccc(F)cc2)c2ccsc21`, the growth rescue is 423% (active).
With `CCOC(=O)c1ccc(NC(=S)N2CCN(c3ccccn3)CC2)cc1` the figure was 4.51%.
